# Activity calls are given as the source filed them. Rule for the calls: active = hit-call score of the fitted dose curve at least 0.9, where 1 is the maximum; inactive = score below 0.9.
# Read-out: JUN Transcription Factor, JUN (gene 3725)
# Assay: LTEA_HepaRG_JUN: Life Technologies and Expression Analysis (LTEA) Assay for JUN Transcription Factor using HepaRG (AID 2283513)
# Details: mRNA level, 48 h; actives raise or lower the signal
# Method: LTEA_HepaRG is a cell based, multiplexed-readout assay that uses HepaRG, a human liver cell line, with measurements taken at 48 hours after chemical dosing on a 96-well plate.LTEA_HepaRG_JUN is one of 102 assay component(s) measured in the LTEA HepaRG cell culture assay. It is a marker of Cell proliferation, survival, death.Data from the assay component LTEA_HepaRG_JUN was analyzed into 1 endpoint. This assay endpoint, LTEA_HepaRG_JUN, was analyzed with bidirectional fitting relative to DMSO as the negative control and baseline of activity. Using a type of inducible reporter, measures of mRNA induction for gain or loss-of-signal activity can be used to understand regulation of transcription factor activity. To generalize the intended target to other relatable targets, this assay endpoint is annotated to the dna binding intended target family, where the subfamily is basic leucine zipper.
# A total of 1060 chemcials from the ToxCast library were tested in eight-point concentration-response experiments. Cell culture and cytotoxicity assays were conducted at Thermo Fisher Scientific's Custom Services facility (Madison, WI). A single lot of human HepaRG cells (Thermo Fisher Scientific, Frederick, MD) was used for the cell culture experiments. 96-well format collagen type I coated plates of human HepaRG cells were prepared using established methods. Briefly, cryopreserved HepaRG cells were thawed, plated at a density of approximately 100,000 cells/well in HepaRG Thaw, Plate, and General Purpose media (HPRG770, Thermo Fisher Scientific), and incubated for 48 hours. 0.5% DMSO was selected as vehicle control to balance the requisite need of DMSO in HepaRG cultures to maintain differentiation (for example, baseline metabolism, proportions of hepatocytes vs. cholangiocytes), while enabling further hepatic receptor pathway activation (for example, PXR and CAR) in response to chemical exposure. 48 hours after plating, the culture medium was replaced with HepaRG Serum-Free Incudtion Media. Cells were exposed to each test chemical in duplicate and maintained in CO2 incubators for another 48 hours. Chemical plates were thawed to room temperature and 200x concentrations of treatment groups were prepared. 8-point conentration-reponse curves were made with the highest exposure at 100 uM, followed by half-log dilutions, all in 0.5% DMSO. Each test plate contained variouse controls, induction positive controls (1mM phenobarbital), cytotoxicity positive controls ([…] aflatoxin B1), vehicle controls (0.5% DMSO), and total lysis controls (0.5% DMSO). Cell morphology images were taken using an Essen IncuCyte FLR automated microscope, with six 96-well plates imaged in about 24 minutes. Images were captured and exported and JPEG files. Spent culture media was transfered to black-well plates for the LDH assay, and remaining media was sorted at -80 C for later use. Cells were treated with RLT buffer and frozen until shipped for gene expression analysis. Total RNA was isolated from the cell suspension in 75 uL of Buffer RLT (Qiagen, Germantown, MD 20874) by Quintiles/Expression Analysis (Durham, NC) using a custom isolation procedure. Total RNA from each plate well was transferred to a preamplification plate. Fluidigm's 96.96 Dynamic ArrayTM (Fluidigm, Amsterdam, the Netherlands) technology was used for gene expression analyses by quantitative reverse transcription polymerase chain reaction (qRT-PCR, performed by Quintiles/Expression Analysis, Durham, NC)89. Standard TaqManTM Assays (Applied Biosystems/ThermoFisher Scientific, Foster City, CA) were used to assess the expression of 93 genes selected based on their selectivity and sensitivity to important hepatic receptors known to be modulated by environmental chemicals; importance in human hepatocyte functionality; and hepatotoxicity. […]
SMILES,outcome,AC50
Cc1oc2c(NC(=O)c3c(Cl)cccc3Cl)cccc2c1C(C)(C)O,inactive,
O=c1ccc2ccccc2o1,inactive,
CN1C(=O)N(c2ccccc2Br)Cc2cnc(Nc3ccc4c(c3)OCC(CO)O4)nc21 (stereo not given),,12.1 µM (active)
O=C1CCC(C2CCCCC2)CC1,inactive,
CCCCCc1ccc(N)cc1,inactive,
CCOC(=O)O[C@H](C)OC(=O)c1ccc2c(c1)cc(C(=O)NC1CCN(C(C)C)CC1)n2Cc1cc(-c2ccc(Cl)s2)on1,inactive,
CCCC(=O)OCCC(C)C,inactive,
CCCCCCCCCC(=O)O,inactive,
O=C(OCCCCCCOC(=O)c1ccccc1)c1ccccc1,inactive,
O=C(O)Cc1cc(I)c(Oc2ccc(O)c(I)c2)c(I)c1,,80.7 µM (active)
c1ccc(C[n+]2cccc3ccccc32)cc1,inactive,
CCCCCCCCCCCCO,inactive,
Cc1cn([C@H]2C[C@H](N=[N+]=[N-])[C@@H](CO)O2)c(=O)[nH]c1=O,inactive,
CO[C@H]1/C=C/O[C@@]2(C)Oc3c(C)c(O)c4c(O)c(c(/C=N/N5CCN(C)CC5)c(O)c4c3C2=O)NC(=O)/C(C)=C\C=C\[C@H](C)[C@H](O)[C@@H](C)[C@@H](O)[C@@H](C)[C@H](OC(C)=O)[C@@H]1C,inactive,
O=c1[nH]sc2ccccc12,inactive,
CCN(Cc1cccnc1)C(=O)c1cccc(Cl)c1[C@]1(C)C(=O)N(Cc2ccc(OC)cc2OC)c2ccc(Cl)cc21,inactive,
CN1C(=O)CC[C@H]1c1cccnc1,inactive,
O=C(O)c1ccccc1C(=O)OCc1ccccc1,inactive,
CC(C)(C)c1cc(/C=C2\SC(N)=NC2=O)cc(C(C)(C)C)c1O,,66.6 µM (active)
Cc1cccc2ccccc12,inactive,

SMILES,outcome,AC50
O=C=NCCCCCCN=C=O,inactive,
O=C(Nc1ccc(Cl)cc1)Nc1ccc(Cl)c(Cl)c1,,22.8 µM (active)
CN(C[C@@H](CC[N+]12CCC(C3CCCCC3)(CC1)CC2)c1ccc(Cl)c(Cl)c1)C(=O)c1cc(C(F)(F)F)cc(C(F)(F)F)c1,,88.5 µM (active)
O=C(O)c1ccccc1-n1cc(C(=O)O)c(=O)c2cc(Nc3c(F)cc(F)cc3Cl)c(Cl)cc21,inactive,
OCCO,inactive,
CCCCCCCCOc1ccc(C(=O)c2ccccc2)c(O)c1,inactive,
Cc1occc1C(=O)Nc1ccc(C(=O)N2CCC(F)(F)/C(=C\C(=O)N3CCC(N4CCCCC4)CC3)c3ccccc32)cc1,inactive,
CC(O)CC(C)(C)O (stereo not given),inactive,
Oc1ccccc1,inactive,
CCCOC(=O)c1cc(O)c(O)c(O)c1,inactive,
Cc1cc(F)ccc1-c1cc(N2CC[C@@H](O)[C@H]2CO)ncc1N(C)C(=O)C(C)(C)c1cc(C(F)(F)F)cc(C(F)(F)F)c1,,74.8 µM (active)
CC(=O)N1CCN(c2ccc(OC[C@H]3CO[C@](Cn4ccnc4)(c4ccc(Cl)cc4Cl)O3)cc2)CC1,,50 µM (active)
Cc1cc2c(cc1C(F)(F)F)N(C(=O)Nc1ccc(Oc3cccnc3C)nc1)CC2,inactive,
Oc1ccc2ccccc2c1,inactive,
Clc1ccccc1C(c1ccccc1)(c1ccccc1)n1ccnc1,,66 µM (active)
COCC(C)OCC(C)OCC(C)O (stereo not given),inactive,
CCN(Cc1cccc(S(=O)(=O)O)c1)c1ccc(C(=C2C=CC(=[N+](CC)Cc3cccc(S(=O)(=O)O)c3)C=C2)c2ccccc2S(=O)(=O)[O-])cc1,inactive,
NC(=O)c1nc(-c2cccc(-c3cc(F)ccc3OCC(F)(F)C(F)(F)F)c2)n[nH]1,,79 µM (active)
O=C(O)Cn1c(=O)n(Cc2ccc(Br)cc2F)c(=O)c2ccc(Cl)cc21,inactive,
Cc1ccc2oc(CN(Cc3ccccc3)C(=O)Nc3c(F)cc(F)cc3F)c(-c3ccc(Cl)cc3)c2c1,inactive,

# Reference: PubChem BioAssay (EPA / NIEHS)
